These results are taken from PubChem BioAssay (Tox21).

Values joined by “and” are separate entries in the source; they are usually repeats but may differ in a detail not shown here. Identical values can stand only once. Results filed as inconclusive are left out. Some compounds were tested as several samples or in several runs, with calls that do not always agree. Active and inactive are the calls of the source. Calls follow the shape of the dose curve; as a rule, active = well fitted activation curve with a large enough effect in the repeat runs; inconclusive = weak or mixed curves; inactive = flat fitted curve, though single readings scatter.
% is scaled to controls: 0 for no effect and ±100 for the full control effect; potency is read from the fitted curve at half-maximal effect.

The test can be described thus: A CellTox Green Cytotoxicity Assay to monitor cytotoxicity in HEK293 cells - 8 hour (AID 1224884). Also: nearly all actives have a fitted effect of over 35% in size. To be noted: CellTox Green fluorescence; series mostly up to 76.8 µM; cytotoxicity increase: at the top concentration. The source says:
National Center for Advancing Translational Sciences [NCATS]
NIH Chemical Genomics Center [NCGC]
U.S. Environmental Protection Agency [EPA]
National Institutes of Environmental Health Sciences [NIEHS]
National Toxicology Program [NTP]
Cell-based models are critical for drug discovery. Determining the natural cytotoxic effects resulting from test compounds is an essential research activity. A CellTox Green Cytotoxicity Assay to monitor cytotoxicity in real time of continues cell culture during 40 hours of the compound treatment was used to screen Tox21 10K library compounds in Hek293 cells. CellTox Green Cytotoxicity Assay is a nonlytic, homogeneous, biofluorescent method to measure cytotoxicity in cell culture after experimental manipulation. The assay system uses a proprietary asymmetric cyanine dye that is excluded from viable cells but preferentially stains the dead cell's DNA. […] Viable cells produce no appreciable increases in fluorescence. Therefore, the fluorescence signal produced by the binding interaction with dead cell DNA is proportional to cytotoxicity.
The mixture of Hek293 cell suspension and reagents were dispensed at 600cells/6 ul/well in 1536-well tissue culture treated black solid bottom plates using a Multidrop dispenser. After the assay plates were incubated at a 37 C/5% CO2 incubator for 5 hours, 23 nL of compounds dissolved in DMSO, positive and negative controls was transferred to the assay plate by a pintool work station. The plates were incubated at 37 C for 40 hours. The fluorescence intensity were measured at 0h, 8h, 16h, 24h, 32h and 40h time points using ViewLux plate reader during compound treatment.
Regarding `COC(=O)/C=C/c1ccccc1`, the Potency entry is “inactive and 34.7 µM (active)”.

For `O=C(O)c1cn(-c2ccc(F)cc2)c2cc(N3CCNCC3)c(F)cc2c1=O`, the Potency result is “inactive”. Same read-out and setting: then `Cc1cc(OCCOCC[N+](C)(C)Cc2ccccc2)ccc1C(C)(C)CC(C)(C)C`, with 23.9 µM (active); and `NNCCc1ccccc1`, with “inactive”; and `Cc1cccc(O)c1C`, with “inactive and 22.5 µM (active)”. `CC(C)(C)c1ccccc1`: the “cytotoxicity increase” value was -4.72% (inactive).

On to `c1ccc2n[nH]nc2c1`, for which the Potency was 9.5 µM (active) and inactive. Regarding `COc1nc(C)nc(Cl)c1NC1=NCCN1`, the “cytotoxicity increase” value is -11.4% [at 35.3 µM] (inactive).

Regarding `Cc1cc(C(C)(C)C)c(O)c(C(C)(C)C)c1`, the “cytotoxicity increase” value was 13.1% [at 35.3 µM] (inactive). As to `O=C1NCC2(CCN(CCc3ccccc3)CC2)O1`, the “cytotoxicity increase” value is 0.025% [at 35.3 µM] (inactive). Turning to `CC(C)(C)NC(=O)[C@@H]1CN(Cc2cccnc2)CCN1C[C@@H](O)C[C@@H](Cc1ccccc1)C(=O)N[C@H]1c2ccccc2C[C@H]1O`, the Potency entry is “inactive”. For the molecule `CCN(CC)CCOc1ccc(/C(=C(\Cl)c2ccccc2)c2ccccc2)cc1`, the Potency was 39.7 µM (active) and inactive. Regarding `CC(=O)OCCOCCOCCOC(C)=O`, the Potency entry is “inactive”.

As to `Cc1occc(=O)c1OC(=O)C(C)C`, the “cytotoxicity increase” value was 1.52% (inactive). The same measure, in the same setting: the result for `CC1COc2c(N3CCN(C)CC3)c(F)cc3c(=O)c(C(=O)O)cn1c23` (stereo not given) reads -0.746% [at 35.3 µM] (inactive); that for `C[N+]1([O-])CCOCC1`, -10.8% (inactive). On the same count and under the same terms, the result for `Cc1cccc([N+](=O)[O-])c1C(=O)O` reads -9.09% (inactive); that for `CCn1cc(C(=O)O)c(=O)c2cc(F)c(N3CCNC(C)C3)c(F)c21` (stereo not given), -3.93% [at 35.3 µM] (inactive). With `CCC(=O)/C=C/C1C(C)=CCCC1(C)C` (stereo not given), the Potency is 39 µM (active) and inactive. Consider `CCC(CO)(CO)COCC(CC)(CO)CO`, for which the “cytotoxicity increase” value is -3.19% (inactive).

Turning to `Nc1ccc(O)cc1`, the Potency entry was “inactive”.

As to `CC(=O)CC(C)=O`, the “cytotoxicity increase” value was -0.355% (inactive).

Consider `CC(=O)C1=C(C)[C@@H]2C[C@@]3(C1)[C@H](C)CC[C@H]3C2(C)C`, for which the Potency entry is “inactive”.

Take `CC[C@H]1CN2CCc3cc(OC)c(OC)cc3[C@@H]2C[C@@H]1C[C@H]1NCCc2cc(OC)c(OC)cc21`: the Potency entry was “inactive”. For `c1ccc2c(c1)CCCC2C1=NCCN1` (stereo not given), the “cytotoxicity increase” value was 5.07% [at 35.3 µM] (inactive). On the same count and under the same terms, the result for `O=C(O)CCc1ccccc1` reads -9.2% (inactive). Take `CNC1(C)C2CCC(C2)C1(C)C` (stereo not given): the “cytotoxicity increase” value was 2.14% [at 35.3 µM] (inactive). The same measure, in the same setting: then `O=C(O)c1cc(Cl)cc(Cl)c1`, with 9.88% (inactive); and `Clc1ccc2c(c1)C(N1CCNCC1)=Nc1ccccc1O2`, with 10.7% [at 35.3 µM] (inactive); and `CC1=C(C=O)C(C)(C)CC=C1`, with -4.48% (inactive). The same measure, in the same setting: then `CN1C(=O)c2ccc([N+](=O)[O-])cc2C1=O`, with -7.45% (inactive); and `Cc1cccc2n[nH]nc12`, with -1.38% (inactive). As to `COC(=O)c1cccc(C(=O)OC)c1`, the Potency entry was “inactive and 43.6 µM (active)”. Regarding `CO[Si](OC)(OC)c1ccccc1`, the “cytotoxicity increase” value is -7.74% (inactive). `CCCOC(=O)c1cc(O)c(O)c(O)c1`: the Potency result is “inactive”. The same measure, in the same setting: the result for `O=C(Oc1ccccc1)c1ccccc1O` reads “inactive”. Turning to `CCCCC/C=C/CC1CC(=O)OC1=O` (stereo not given), the “cytotoxicity increase” value was -6.18% (inactive). On to `Cc1cc(C2(c3cc(C)c(O)cc3C)OS(=O)(=O)c3ccccc32)c(C)cc1O`, for which the Potency entry is “inactive”. As to `CCCCN(CCO)CCCC`, the “cytotoxicity increase” value was 1.37% (inactive). Still for that read-out and setting: the result for `O=C(O)CP(=O)(O)O` reads 0.218% [at 35.3 µM] (inactive).
